Compounds with a hit are over-represented: about 3.9% of the library has one in this group of screens.
aSyn 5UTR inh: MLPCN primary screen, SNCA 5' untranslated region. AID 1813. inhibition, % (tested at 7.5 µM). hit rate 0.82% among 300,000. alpha-synuclein 5'UTR reporter, inhibitor activity; in the data active means inhibition above about 60%;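 further: H4 neuroglioblastoma cells stably carrying SNCA 5'UTR luciferase fusion; 0% = DMSO wells and 100% = positive control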
TROY signal inh: TROY signaling inhibition; hit rate 0.98% among 360,000; inhibition, % at 10 µM; Q293 LMP1-TROYcd NF-kB luciferase reporter, 4 h; AID 1347056;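 active means compounds whose plate-normalised and pattern-corrected inhibition of the luciferase reporter signal at the single screening dose is 50% or more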
TWEAK Fn14 block: TWEAK-Fn14 signaling inhibition; AID 1159606; inhibition, % at 10 µM; TWEAK-stimulated Fn14 reporter cells, luciferase luminescence, 8 h; hit rate 2% among 360,000; in the data active means inhibition above about 50%
HSP90 refold inh: HSP90 refolding inhibition in rabbit reticulocyte lysate; luciferase refolding luminescence, 3 h; inhibition, % at 5.6 µM; hit rate 0.91% among 290,000;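 active means inhibition above the screen-wide mean plus 3 SD, computed separately per campaign, cut at about 16% in these data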;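 further: 0% = DMSO wells and 100% = 60 µM geldanamycin wells; inhibitors lower the luminescence because luciferase stays unfolded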
TRAIL sens C8: sensitizes caspase-8 expressing cells to TRAIL; inhibition (viability loss, TRAIL sensitization), % at 10 µM; hit rate 1% among 360,000; NB7+C8 cells + TRAIL, ATPlite viability luminescence;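 active means compounds causing at least 50% loss of cell viability in the single-dose screen, relative to plate controls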
HIF-2a inh: blocks HIF-2a reporter activity | inhibition, % at 18.8 µM | 786-0 RCC cells HIF-2a reporter, luciferase luminescence, overnight | AID 624352 | hit rate 0.72% among 360,000;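 active means inhibition of the luminescence signal of 40% or more relative to plate controls, in a single-dose primary screen at 18.75 µM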
Starred values were filed as active, the others as inactive.

`Cc1cc(Cl)ccc1N(CC(=O)N=Nc1c(O)[nH]c2ccccc12)S(C)(=O)=O` gave aSyn 5UTR inh -1, TROY signal inh -11, TWEAK Fn14 block 2, HSP90 refold inh 0, TRAIL sens C8 -2 and HIF-2a inh 14.
`COCCNC(=O)C1(C)CCCN(C(=O)c2ccc(-c3ccccc3)cc2)C1` (configuration not stated) gave TROY signal inh -4, TWEAK Fn14 block -1, TRAIL sens C8 -3 and HIF-2a inh -13.
COc1ccc(OC)c(S(=O)(=O)Nc2ccc3c(c2)OCCO3)c1 was read as TROY signal inh 76*, TWEAK Fn14 block 84*, TRAIL sens C8 -7 and HIF-2a inh 35.
CCOc1ccc2[nH]c3c(N4CCc5ccccc5C4)ncnc3c2c1 was read as aSyn 5UTR inh 33, TROY signal inh 13, TWEAK Fn14 block 27, HSP90 refold inh -2, TRAIL sens C8 13 and HIF-2a inh -24.
`CC1C(=O)N(Cc2cn(CC3CCCCC3)nn2)CCS(=O)(=O)N1Cc1ccc(-c2cccc(CO)c2)cc1` (configuration not stated) gave TROY signal inh 0, TWEAK Fn14 block 28, TRAIL sens C8 -1 and HIF-2a inh 3.
CCCCN1CC(C)(C)Oc2cccc(F)c2S1(=O)=O was read as TROY signal inh 7, TWEAK Fn14 block 1, TRAIL sens C8 -14 and HIF-2a inh 10.
O=C(NNc1nc2ccccc2s1)c1ccc(F)cc1 was read as aSyn 5UTR inh -46, TROY signal inh 76*, TWEAK Fn14 block 19, HSP90 refold inh -1, TRAIL sens C8 -13 and HIF-2a inh -38.
Screening Oc1ccccc1-c1nc(NC2CCCC2)c2ccccc2n1 returned aSyn 5UTR inh 13, TROY signal inh 60*, TWEAK Fn14 block 34, HSP90 refold inh 3, TRAIL sens C8 -28 and HIF-2a inh 33.
For Cc1ccc(S(=O)(=O)N2[C@@H](c3ccc(Cl)c(Cl)c3)C(C(=O)O)=C[C@H]2CC2CCCC2)cc1 the results were TROY signal inh 67*, TWEAK Fn14 block 11, TRAIL sens C8 -2 and HIF-2a inh 12.
`Cc1ccc(/C=C/C(=O)c2c(C)nc3ccccn23)cc1` gave aSyn 5UTR inh -90, TROY signal inh -35, TWEAK Fn14 block 52*, HSP90 refold inh -6, TRAIL sens C8 22 and HIF-2a inh -135.
For CC(C)NC(=O)Nc1ccc2c(c1)C(=O)N([C@H](C)CO)C[C@H](C)[C@@H](CN(C)S(=O)(=O)c1ccc(F)cc1)O2 the results were TROY signal inh 5, TWEAK Fn14 block 7, TRAIL sens C8 -10 and HIF-2a inh 8.
For O=C(Nc1nc2ccc(F)cc2s1)c1ccccn1 the results were aSyn 5UTR inh 102* and HSP90 refold inh 56*.
`O=C(OCC(=O)N1CCN(C(=O)c2ccco2)CC1)c1cc(-c2ccc(F)cc2)nc2ccccc12` gave aSyn 5UTR inh -28, TROY signal inh 2, TWEAK Fn14 block 52*, HSP90 refold inh 2, TRAIL sens C8 13 and HIF-2a inh -15.
Screening COc1ccc([C@H]2N[C@]3(CCCN(Cc4ccc(C(F)(F)F)cc4)C3=O)[C@H]3C(=O)N(C)C(=O)[C@@H]23)cc1 returned TROY signal inh -5, TWEAK Fn14 block 10, TRAIL sens C8 -2 and HIF-2a inh -2.
O=C(CN1C(=O)NC(Cc2ccccc2)C1=O)Nc1ccccc1 (configuration not stated) was read as aSyn 5UTR inh -26, TWEAK Fn14 block 97*, HSP90 refold inh 2, TRAIL sens C8 -10 and HIF-2a inh -69.
For COc1ccc(Cc2nnc(SCc3ccc([N+](=O)[O-])cc3)o2)cc1 the results were aSyn 5UTR inh -17, TROY signal inh 45, TWEAK Fn14 block 65*, HSP90 refold inh -1, TRAIL sens C8 8 and HIF-2a inh 20.
`O=C1NN(c2ccccc2)C(=O)/C1=C/c1ccc(Sc2ccc(Cl)cc2)o1` gave aSyn 5UTR inh -18, TROY signal inh -6, TWEAK Fn14 block 63*, HSP90 refold inh 7, TRAIL sens C8 10 and HIF-2a inh 23.
`COc1ccccc1Cc1c(-c2ccco2)nc2c(C)cc(Br)cn12` gave TROY signal inh 10, TWEAK Fn14 block 69*, TRAIL sens C8 13 and HIF-2a inh 93*.
Screening CCCOc1ccc(-c2nc(SCc3ccccc3)[nH]c(=O)c2C#N)cc1OC returned aSyn 5UTR inh 28, TROY signal inh 51*, TWEAK Fn14 block -24, HSP90 refold inh -4, TRAIL sens C8 -3 and HIF-2a inh 22.
`O=C(C(=Cc1ccc(F)cc1)c1ccccc1)c1ccc(O)cc1` gave TROY signal inh 23, TWEAK Fn14 block 3, TRAIL sens C8 -7 and HIF-2a inh -18.
For O=[N+]([O-])c1ccc(N2CCCC2)nc1N1CCCC1 the results were aSyn 5UTR inh 21, TROY signal inh 1, TWEAK Fn14 block -9, HSP90 refold inh 4, TRAIL sens C8 3 and HIF-2a inh -9.
For CCCCNC(=O)C1(C)CCN1C(=O)c1ccc2c(c1)C(C)(C)CCC2(C)C (configuration not stated) the results were TROY signal inh 0, TWEAK Fn14 block 4, TRAIL sens C8 13 and HIF-2a inh 18.
COc1ccc(N(Cc2cc3ccc(C)cc3[nH]c2=O)C(=O)c2ccco2)cc1 was read as aSyn 5UTR inh 27, TROY signal inh 2, TWEAK Fn14 block 2, HSP90 refold inh -4, TRAIL sens C8 -9 and HIF-2a inh 17.
Screening Cc1ccsc1C(=O)OCC(=O)c1cc(C)n(C)c1C returned TROY signal inh 12, TWEAK Fn14 block 84*, TRAIL sens C8 46 and HIF-2a inh -143.
Screening Cc1cc(C)n(-c2nc(Nc3ccccc3C(F)(F)F)nc(-n3nc(C)cc3C)n2)n1 returned aSyn 5UTR inh 62*, TROY signal inh 79*, TWEAK Fn14 block 81*, HSP90 refold inh 3, TRAIL sens C8 57* and HIF-2a inh 16.
Screening COc1ccc(C2/C=C\CN(C(=O)Nc3ccccc3)CC(=O)N2Cc2ccc(F)cc2)cc1 (configuration not stated) returned aSyn 5UTR inh 11, TROY signal inh 15, TWEAK Fn14 block -6, TRAIL sens C8 6 and HIF-2a inh 7.
`O=S(=O)(c1cccc(NC(=S)N2CCN(c3ccccc3F)CC2)c1)C(F)F` gave aSyn 5UTR inh 12, TROY signal inh 14, TWEAK Fn14 block 51*, HSP90 refold inh -3, TRAIL sens C8 1 and HIF-2a inh 0.

Screening data: PubChem, several laboratories
